PubChem BioAssay (NCATS)
A number with no mark means an inactive call.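 The calls were made as follows: active = calcium activation more than 3 SD above the typical response in the agonist read; inactive = the rest.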

What follows are molecules tested against Thyrotropin-releasing hormone receptor (Homo sapiens) (UniProt P34981) (assay: qHTS for Small Molecule Agonists and Allosteric Enhancers of Human TRH Receptor: Validation Screen for Agonists (AID 493127;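 also: intracellular calcium rise by fluo-8 fluorescence before TRH EC20 addition; 0% is about no effect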)). Conditions: TRH receptor agonist cell assay; at 2 µM; hits give high values.
Chain of Thyrotropin-releasing hormone receptor (Homo sapiens) (P34981 whole entry, looked up): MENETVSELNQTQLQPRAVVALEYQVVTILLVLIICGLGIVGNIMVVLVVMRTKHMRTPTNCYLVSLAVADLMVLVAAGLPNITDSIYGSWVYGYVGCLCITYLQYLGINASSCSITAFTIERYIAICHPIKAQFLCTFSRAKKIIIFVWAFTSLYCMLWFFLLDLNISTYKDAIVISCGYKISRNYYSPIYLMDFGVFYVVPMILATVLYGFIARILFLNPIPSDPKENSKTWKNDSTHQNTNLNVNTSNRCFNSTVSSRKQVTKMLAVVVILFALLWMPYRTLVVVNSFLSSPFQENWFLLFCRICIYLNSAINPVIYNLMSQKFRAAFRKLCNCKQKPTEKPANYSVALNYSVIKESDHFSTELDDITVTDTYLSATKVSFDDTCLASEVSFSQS
Description: NIH Chemical Genomics Center [NCGC]
NIH Molecular Libraries Probe Centers Network [MLPCN]
Assay Submitter (PI): Marvin Gershengorn
This project aims to identify small drug-like molecules that activate (agonists) the thyrotropin releasing hormone (TRH) receptor (TRHR) or enhance its TRH-stimulated activity (allosteric enhancers). TRHR, a drug-accessible cell surface receptor expressed in specific brain regions, and its ligand TRH have been implicated in several central nervous system disorders, including depression and anxiety. Small molecule TRHR agonists or allosteric enhancers that are metabolically stable and able to cross the blood-brain barrier might serve as probes to elucidate the roles of brain TRH receptors in animal models, and might be valuable as lead compounds for the development of drugs to treat patients with central nervous system disorders.
Upon TRHR-Gq activation in TRHR cells, intracellular calcium is released from stores in the endoplasmic reticulum. […] This validation screen measures compound-induced activation of calcium release.
For the HTS assay freshly prepared cells are plated at a density of 2000/well in 3 ul of complete DMEM medium containing 10% serum in 1536-well plates and cultured over night at 37 C in a humidified incubator with 5% CO2. The next day, 2 ul of a no wash calcium dye (ABD Bioquest) was added to the cells and plates were incubated at room temperature for 1 hour. For the assay, assay plates were loaded into the FDSS kinetic plate reader. A 10 cycle (1 second/cycle) baseline measurement is taken and then the FDSS online 1536 pintool delivers 23 nl of compound library (as well as TRH controls) to the plate. The plate is measured for kinetically at 1 cycle/sec for 180 seconds and is considered to be the agonist portion of the assay (eg, compounds which activate a positive calcium response during this portion are flagged as potential agonists). Following the 180 second read, 1 ul of either an EC20 (positive modulation assay) is delivered by an onboard pipette head. Measurements are taken kinetically for an additional 180 seconds.
TRHR FDSS Screening Protocol
1. Reagent, 3 uL 2000 cells/well 1536 TC treated Black plate in media containing 10% FCS
2. Time, 18 hours, 33.5C 5% CO2 (cells grown at 37C)
3. Reagent, 2 uL ABD fluo-8 Ca dye
4. Time, 30 min-1.5hrs hours, Room temp (6 plates/batch)
5. Detector, EX 480/EM 530C, FDSS 10 cycles baseline (1sec/cycle)
6. Compound, 23 nL of stock solution from library
7. Detector, EX 480/EM 530C, FDSS 230 cycles (1sec/cycle) Agonist mode
8. Compound, 1 ul EC20 of TRH made up in HEPES HBSS, 10 nM final
9. Detector, EX 480/EM 530C, FDSS 100 cycles (1sec/cycle) Potentiator mode
In the case of `c1ccc(C2CN3CCSC3=N2)cc1` (stereo not given), the activation is reported as -0.188%. In the case of `C[C@H](NC(=O)/C(C#N)=C/c1ccc(O)c(O)c1)c1ccccc1`, the activation is reported as -3.19%. `NS(=O)(=O)c1cccc2c1c([N+](=O)[O-])cc1nc(O)c(O)nc12` gave an activation of 0.875%. Work on `CCCCOC(=O)NS(=O)(=O)c1sc(CC(C)C)cc1-c1ccc(Cn2c(CC)nc3c(C)cc(C)nc32)cc1` yielded an activation of 2.25%. Work on `NC(=O)CC[C@H](N)C(=O)O` yielded an activation of -0.625%. Work on `CCCCCCN(CCCCCC)C(=O)Cc1c(-c2ccc(F)cc2)[nH]c2ccccc12` yielded an activation of -4%. With `CCSC(=N)N` the activation was 0.812%. With `O=c1[nH]ccc2c(O)cccc12` the activation was 1.12%. `COCc1nc2c([nH]1)c(=O)n(C)c(=O)n2CC(C)C` showed an activation of 0.875%. `c1ccc2nc(C3=NCCN3)ccc2c1` was tested, and the activation was 0.0625%. For `N=C(N)SCCN`, the activation was 0.688%. `N=C(N)c1ccc(N)cc1` gave an activation of -2.75%. For `NCCCCN`, the activation was 1.31%. Molecule `COc1cc([C@@H]2c3cc4c(cc3[C@H](O)C3COC(=O)[C@@H]32)OCO4)cc(OC)c1OC` (stereo not given in full) has an activation of 0.5%. `NC1CCN(O)C1=O` (stereo not given) was tested, and the activation was 0.875%. Work on `CCN1C(=O)C=CC1=O` yielded an activation of 1.12%. Molecule `C=CCN1CCc2cc(O)c(O)cc2C(c2ccccc2)C1` (stereo not given) has an activation of 1.38%. With `CNc1ncnc2c1ncn2[C@H]1C[C@H](OP(=O)(O)O)[C@@H](COP(=O)(O)O)O1` the activation was 1.25%. With `N#CC(C#N)=C(N)/C(C#N)=C/c1ccc(O)cc1` the activation was 0.25%. In the case of `O=c1cc(-c2ccccc2)[nH]c2nc(Cl)ccc12`, the activation is reported as -0.438%. `Nc1ncnc2c1ncn2C1CCCO1` (stereo not given) was tested, and the activation was -0.25%. Molecule `CCCC(=O)NCCc1c2n(c3ccc(OC)cc13)CCCc1ccccc1-2` has an activation of -9.25%. `N[C@@H](CCCC(=O)O)C(=O)O` showed an activation of 0.75%. With `CN(C)C(=O)/N=N/C(=O)N(C)C` the activation was 0.75%. `O=C(O)/C=C/c1ccc(O)c(O)c1` gave an activation of 0.25%. In the case of `O=C(O)C1CCCNC1` (stereo not given), the activation is reported as 0.625%. With `COc1cc(C(O)CO)ccc1O` (stereo not given) the activation was 0.688%. With `Cc1cc2c(cc1Cl)N(C(=O)Nc1ccnc3ccccc13)CC2` the activation was 1.44%. In the case of `O=C(O)C1=CCNCC1`, the activation is reported as 1.25%. `C/C(=C\c1ccc(C(=O)O)cc1)c1ccc2c(c1)C(C)(C)CCC2(C)C` gave an activation of -6%. Work on `Nc1ncnc2c1c(-c1ccc(Oc3ccccc3)cc1)cn2C1CCCC1` yielded an activation of -5.06%. Work on `COc1cc2c(CCNC(C)=O)c[nH]c2cc1O` yielded an activation of 0.875%. `NC1C=CC=C(C(=O)O)C1` (stereo not given) was tested, and the activation was -0.125%. Work on `Cc1cccc(C)c1OCC(N)C(C)C` (stereo not given) yielded an activation of 1.56%. For `CC(C)(CO)Cc1cc(C(C)(C)C)c(O)c(C(C)(C)C)c1`, the activation was -13.9%. Work on `CCCCCCC/C=C\CCCCCCCCC(=O)O` yielded an activation of 1.5%. `CCCN(CCc1ccccc1)C1CCc2c(O)cccc2C1` (stereo not given) gave an activation of 1.25%. In the case of `c1ccc2c(c1)CC(N1CCN(c3cccc4c3OCCO4)CC1)C2`, the activation is reported as -3.75%. With `COc1cc(CC(=O)O)ccc1O` the activation was 0.125%. Molecule `O=C(O)c1cc2cc(F)ccc2[nH]1` has an activation of -2.56%.
